Bioassay records from PubChem BioAssay.
YB-1 expression: YB-1 expression inhibition; U2OS, qRT-PCR YB-1 vs CDIP delta delta Cp, 16 h; hits give high values; zero = DMSO, each unit about twofold; delta delta Cp (YB-1 minus CDIP) (concentration not given with the values); actives 0.37% (n = 30,000);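 active = delta delta Cp rounded down to an integer at or above 3, about 3 SD of DMSO wells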;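 note: higher means less YB-1 transcript or more CDIP transcript relative to DMSO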
PD-1 reversal: reversal of PD-1 mediated T-cell inhibition; 29,000 tested, under 10 active; activation, % (no concentration beside the values); primary human CD4 T cells, PD-L1 beads, CellTiter-Glo 96 h; call rule not given here;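 note: 0% = median vehicle wells and 100% = positive control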
ROS inducer: inducers of reactive oxygen species in cancer cells; U2OS ROS induction, H2DCF-DA fluorescence; ROS induction (% of piperlongumine), % at 10 µM; actives 2% (n = 46,000); AID 624156; in the data active = ROS induction above about 79%, passing the limit was not always enough; inconclusive = no clear call, values can overlap the other calls;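 note: 0% = DMSO vehicle median and 100% = reference compound median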
* hit, by the source's call; u = inconclusive; x = not tested or not shown. Shown are actives, neighbours in structure and some others; about 2.3% of the full set was active somewhere.

SMILES	YB-1 expression	PD-1 reversal	ROS inducer
NC(=O)COc1ccc(/C=N/NC(=O)c2cccc(C(=O)NO)c2)cc1	-0.0068	x	-10
COCCOC(=O)N1C(=O)[C@@]2(c3ccccc31)[C@H](C(N)=O)[C@H]1C(=O)O[C@H](c3ccccc3)[C@H](c3ccccc3)N1[C@@H]2c1ccccc1OCCO	-0.25	x	73
COc1ccc(-n2nc3cc(C)c(NC(=S)NC(=O)COc4cccc(C)c4)cc3n2)cc1Cl	x	-4	-3
CNC[C@@H]1Oc2ccc(NC(=O)NC(C)C)cc2CC(=O)N([C@H](C)CO)C[C@@H]1C	-0.17	-1	127*
O=C(NO)c1cccc(C(=O)N/N=C/c2ccc(CO)o2)c1	0.096	x	0
CN(C)CCCN1C(=O)C(=O)C(C(=O)c2ccco2)C1c1cccc([N+](=O)[O-])c1 (stereo not given)	x	4	-12
C[C@H](CO)N1C[C@H](C)[C@@H](CN(C)S(=O)(=O)c2ccccc2)Oc2c(NC(=O)c3nc4ccccc4s3)cccc2C1=O	-0.035	0	7
O=C1O[C@H](c2ccccc2)[C@H](c2ccccc2)N2[C@H]1[C@@H](C(=O)N1CCN(c3ncccn3)CC1)[C@]1(C(=O)Nc3ccc(C#CC4(O)CCCCCC4)cc31)[C@H]2c1ccccc1OCCO	-0.086	x	147*
CCOc1c(O)ccc(C(c2c[nH]c3ccccc23)c2c[nH]c3ccccc23)c1[N+](=O)[O-]	x	-1	1
Cc1cc2nn(-c3cccc4ccccc34)nc2cc1NC(=O)COc1ccc([N+](=O)[O-])cc1	x	0	-7
COC(=O)C1=C2C(=O)c3c(O)cc(CO)cc3OC2C(O)C=C1 (stereo not given)	-0.14	-13	146*
C[C@H](CO)N1C[C@H](C)[C@H](CN(C)C(=O)Nc2ccccc2)Oc2c(NC(=O)Nc3ccc(F)cc3)cccc2C1=O	3*	-1	0
COCCOC(=O)N1C(=O)[C@@]2(c3ccccc31)[C@H](C(N)=O)[C@H]1C(=O)O[C@H](c3ccccc3)[C@H](c3ccccc3)N1[C@@H]2c1ccc(OCCO)cc1	0.61	x	124*
CCOC(=O)c1sc2nc(C)nc(N(C)Cc3ccccc3)c2c1C	x	x	9
Cc1ccc(NC(=O)CSc2nnc(-c3cccnc3)n2-c2ccc(Br)cc2)cc1F	x	2	77*
CCC1(C)Cc2nc3nc(SCC(=O)c4ccccc4)n(Cc4ccccc4)c(=O)c3cc2CO1 (stereo not given)	x	x	37
CC(=O)c1cccc(NC(=O)C(C)NS(=O)(=O)c2ccc(Br)cc2)c1 (stereo not given)	x	2	-6
Cc1noc(C)c1S(=O)(=O)N(C)C[C@@H]1Oc2c(NC(=O)c3ccc(-c4nccs4)cc3)cccc2C(=O)N([C@H](C)CO)C[C@@H]1C	-0.13	0	43
COC(=O)c1cc2oc3ccccc3c2n1CC(=O)NCCC1=CCCCC1	x	x	2
CCCCn1c2ccccc2c2nnc(SCCN3CCOCC3)nc21	x	-6	155*
COCCOC(=O)N1C(=O)[C@@]2(c3cc(C#CC4=CCCCC4)ccc31)[C@H](c1ccccc1OCCO)N1[C@H](c3ccccc3)[C@H](c3ccccc3)OC(=O)[C@H]1[C@@H]2C(=O)NC[C@H](O)c1ccccc1	-0.21	x	144*
COc1ccc(NC(=O)N(C)C[C@H]2Oc3ccc(NS(=O)(=O)c4ccc(OC)cc4)cc3CC(=O)N([C@H](C)CO)C[C@H]2C)cc1	-0.013	2	81*
C[C@H](CO)N1C[C@H](C)[C@H](CN(C)C(=O)Nc2ccc(C(F)(F)F)cc2)Oc2ccc(NC(=O)Cc3cn(C)c4ccccc34)cc2CC1=O	-0.043	1	8
COc1ccc(/C=C/C(=O)O[C@@H]2[C@@H](O)[C@H](C)O[C@@H](O[C@H]3[C@@H]4C=CO[C@@H](O[C@H]5O[C@@H](CO)[C@H](O)[C@@H](O)[C@@H]5O)[C@@H]4[C@@]4(CO)O[C@@H]34)[C@@H]2OC(C)=O)cc1	-0.16	0	-4
COc1cc(Cc2nccc3cc(OC)c(OC)cc23)c(NC(=O)c2cccc(Br)c2)cc1OC	x	-1	-9
SMILES	YB-1 expression	PD-1 reversal	ROS inducer
Cc1c(C(=O)O)oc2ccc(S(=O)(=O)NCCc3ccccc3)cc12	x	x	-5
C[C@@H]1CN([C@@H](C)CO)C(=O)Cc2cc(NC(=O)CCC(F)(F)F)ccc2O[C@@H]1CN(C)CC1CCCCC1	-0.11	1	-5
C[C@@H]1CN([C@H](C)CO)C(=O)Cc2cc(N(C)C)ccc2O[C@@H]1CN(C)C(=O)NC1CCCCC1	0.2	-1	108*
O=C(Cn1cnc2scc(-c3ccccc3)c2c1=O)Nc1ccc(F)cc1	x	1	12
C[C@H](CO)N1C[C@H](C)[C@H](CN(C)C(=O)Nc2ccc(F)cc2)Oc2c(NC(=O)Nc3ccccc3)cccc2C1=O	-0.39	-1	-3
c1ccc(CN2CCN(c3ncnc4sc5c(c34)CCCCC5)CC2)cc1	x	x	69
CCCCC1=NN(C(=O)c2ccccc2)C(O)(C(F)(F)F)C1 (stereo not given)	x	x	-11
COC(=O)Oc1ccc2c(=O)c(-c3ccccc3)coc2c1	x	x	-8
Cc1onc(-c2c(Cl)cccc2Cl)c1C(=O)OC1=CC(=O)CC(C)(C)C1	x	x	-13
CC1(C)CC(C)(c2ccccc2)c2cc(SC#N)ccc2N1 (stereo not given)	0.17	-5	114*
CCN(CC)S(=O)(=O)c1ccc(OC)c(NC(=O)c2cc3ccccc3oc2=O)c1	x	1	20
Cc1ccc2oc(-c3cc(NC(=O)c4ncn[nH]4)ccc3O)nc2c1	x	0	147*
C[N+]1(C)C2CC[C@H]1CC(OC(=O)C(O)c1ccccc1)C2 (stereo not given in full)	0.48	x	-9
C[C@H]1CN([C@@H](C)CO)C(=O)c2cccc(NC(=O)NC3CCCCC3)c2O[C@@H]1CN(C)S(=O)(=O)c1ccc(Cl)cc1	-0.07	1	19
C[C@@H]1CN([C@H](C)CO)C(=O)c2cccc(NC(=O)CCCCCC(=O)Nc3ccccc3N)c2O[C@@H]1CN(C)Cc1ccc(Oc2ccccc2)cc1	-0.25	-4	9
Cc1noc(C)c1NC(=O)N(C)C[C@@H]1Oc2ccc(NC(=O)NC3CCCCC3)cc2CC(=O)N([C@H](C)CO)C[C@H]1C	-0.13	2	2
CCCn1c2ccc(C)cc2c2nnc(SCCN3CCOCC3)nc21	0.32	0	142*
C[C@H]1CN([C@@H](C)CO)C(=O)c2cccc(NS(C)(=O)=O)c2O[C@@H]1CN(C)Cc1ccc(-c2ccccc2)cc1	0.18	1	98*
CCOC(=O)c1c(C)n(-c2cccc(C)c2)c2ccc(O)cc12	-0.2	-6	-4
COC(=O)c1cccc2oc3cc(CO)cc(O)c3c(=O)c12	2.1	-1	-2
CN1N=C2c3ccccc3CCC2C1c1ccc(C#N)cc1 (stereo not given)	x	x	-3
NC(=O)C(Cc1ccccc1)NS(=O)(=O)c1ccc2oc3ccccc3c2c1 (stereo not given)	x	-1	165*
CC(C)(C)NC(=O)c1ccccc1	-0.31	0	-1
CC1CCC/C=C/C(=O)c2c(O)cc(O)cc2CC(=O)O1 (stereo not given)	0.2	-14	91*
CSc1ccccc1NC(=O)CN(c1cccc(F)c1)S(C)(=O)=O	x	1	-3
SMILES	YB-1 expression	PD-1 reversal	ROS inducer
CC(=O)[C@H]1CCC2[C@@H]3CCC4=CC(=O)CC[C@]4(C)C3CC[C@@]21C (stereo not given in full)	-0.002	-4	14
COc1ccc(S(=O)(=O)Nc2ccc3c(c2)C(=O)N([C@@H](C)CO)C[C@@H](C)[C@H](CN(C)S(=O)(=O)c2ccc(F)cc2)O3)cc1	0.1	x	2
Cc1nn(C)c(C)c1NC(=O)CSc1nnc(-c2cccc(Br)c2)n1-c1ccccc1	x	-1	11
C=CCOc1ccccc1/C=N/NC(=O)CCCCCCC(=O)OC	0.044	x	1
O=C(Nc1ccc(F)cc1)C1c2ccccc2Oc2ccccc21	x	x	-8
Cc1csc2sc(-c3ccnc(SCC(=O)c4ccccc4)n3)c(C)c12	0.17	0	21
CC1CC(C)CN(C(=O)c2ccc(CNS(=O)(=O)c3ccc(F)cc3)cc2)C1 (stereo not given)	x	x	21
